Mtb bLac sens: beta-lactam sensitization of Mtb H37Rv; M. tuberculosis H37Rv growth with meropenem, percent inhibition; inhibition, % at 25 µM; 0.27% of 330,000 active; call rule not given here;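 further: growth measured after seven days incubation then overnight dye step; 0% = bacteria only wells and 100% = bacteria with antibiotic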
Mtb UGM inh: inhibitors of M. tuberculosis UDP-galactopyranose mutase | P9WIQ1 | purified UGM, fluorescence polarization probe displacement | inhibition, % at 10 µM | 0.06% of 320,000 active | AID 504406; in the data active means inhibition above about 10%, passing the limit was not always enough; inconclusive means no clear call, values can overlap the other calls
GDH-TPI counter-1: inhibits GDH-TPI coupling enzymes, artifact for Mtb FBA screen; 1.2% of 360,000 active; GDH-TPI coupled enzyme counterscreen, NADH absorbance; AID 588335; inhibition, % at 4.8 µM; in the data active means inhibition above about 30%;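 further: 0% = DMSO wells and 100% = wells lacking the enzyme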
Mtb FBA inh: Mtb fructose-bisphosphate aldolase inhibition. P9WQA3. purified M. tuberculosis FBA, fluorescence read-out. inhibition, % at 1 µM. 2.3% of 360,000 active. AID 588726;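 further: 0% = vehicle and 100% = reference inhibitor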
Target sequence (P9WQA3 whole entry, looked up): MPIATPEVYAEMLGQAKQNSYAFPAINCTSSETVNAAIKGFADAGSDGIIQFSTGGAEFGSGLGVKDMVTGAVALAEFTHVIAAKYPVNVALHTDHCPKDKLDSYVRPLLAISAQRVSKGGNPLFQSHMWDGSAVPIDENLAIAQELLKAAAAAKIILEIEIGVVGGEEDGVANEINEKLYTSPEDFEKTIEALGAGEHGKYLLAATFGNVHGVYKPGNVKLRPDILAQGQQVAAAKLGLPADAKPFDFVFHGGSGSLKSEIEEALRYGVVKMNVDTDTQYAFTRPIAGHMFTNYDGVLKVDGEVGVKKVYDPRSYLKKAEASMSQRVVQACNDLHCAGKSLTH
Rv3671c protease: Rv3671c (M. tuberculosis) protease inhibition | P9WHR9 | inhibition, % at 5.96 µM | 0.048% of 320,000 active | AID 2606; in the data active means inhibition above about 38%;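 further: extracellular domain of Rv3671c used as enzyme; 0% = enzyme with DMSO and 100% = no enzyme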
Mtb FBA inh conf: Mtb FBA inhibition, confirmed; shares compounds with Mtb FBA inh; purified M. tuberculosis FBA, fluorescence read-out; inhibition, % at 1 µM; 78% of 5,600 active; AID 651616;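 further: 0% = vehicle wells and 100% = reference inhibitor wells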
GDH-TPI counter-2: GDH-TPI inhibition counter-screen for FBA inhibitors; GDH-TPI coupled enzyme counterscreen, fluorescence; shares compounds with Mtb FBA inh; 81% of 5,600 active; inhibition, % at 1 µM; in the data active means inhibition above about 10%
* hit, by the source's call; ? = inconclusive; / = not tested or not shown; + = active, no number. Compounds with a hit are over-represented: about 3.5% of the library has one in this group of screens. Unless noted, no stated cut-off is given here; in the data, active means inhibition above about 27%; inactive means the rest.

SMILES	Mtb bLac sens	Mtb UGM inh	GDH-TPI counter-1	Mtb FBA inh	Rv3671c protease	Mtb FBA inh conf	GDH-TPI counter-2
O=C(N/N=C/c1ccc(O)c(O)c1)c1ccc(-n2cnnn2)cc1	-1	-2	25	52*	-6	52*	52*
CCCc1cc(CCC)n2nc(N)nc2n1	/	/	5	32*	/	+	179*
CCCCc1cc(=O)oc2cc(C)cc(OCC(=O)NCc3ccccn3)c12	6	-1	-6	64*	-2	47*	39*
COc1ccc(CN2C(=O)c3ccccc3C2C(=O)NC2CCCC(C)C2C)c(OC)c1 (stereo not given)	/	/	6	2	/	/	/
Cc1ccc(C(=O)Nc2ccc(N3CCN(C)CC3)nc2)cc1	-2	3	-1	-4	3	/	/
Cn1cc(-c2ccc(C(=O)NCc3cccc(Cl)c3)c3occc23)cn1	/	/	1	42*	/	2	-3
O=C(NCC1CCCO1)c1ccccc1 (stereo not given)	-14	0	-2	-6	-7	/	/
CN(C)C1(CNC(=O)C2CCN(S(=O)(=O)c3cc(Cl)ccc3Cl)CC2)CCCCC1	3	-1	18	0	17	/	/
CCCCC(=O)Nc1c(-c2ccc(OC)c(OC)c2)c(=O)c2ccccc2n1C	-1	3	7	0	2	/	/
COc1ccc2[nH]c3c(N4CCc5ccccc5C4)ncnc3c2c1	89	1	5	40*	-11	1	1
Cn1c(=O)c2c(ncn2CC(=O)N/N=C/C(Cl)=C/c2ccccc2)n(C)c1=O	-1	3	14	0	6	/	/
CC(C)Cc1cc(-c2ccco2)c(C#N)c(N)n1	-3	4	6	54*	-3	169*	145*
Cc1ccc(C2NC(=O)NC3=C2CCc2ccccc23)cc1 (stereo not given)	-4	2	5	35*	9	61*	55*
COc1ccc(S(=O)(=O)Nc2ccccc2C(=O)Nc2nc(-c3ccc(F)cc3)cs2)cc1OC	-2	/	11	33*	-27	92*	68*
FC(F)(F)c1cccc(-c2nc3nc(Cl)c(Cl)nc3[nH]2)c1	14	2	36*	31*	-11	35*	42*
Cc1ccc2cc(/C=N/NC(=O)c3ccccc3[N+](=O)[O-])c(Cl)nc2c1	-2	2	-1	4	-4	/	/
COc1ccc2cc(C(=O)c3ccccc3)c(=O)oc2c1	2	4	17	0	4	/	/
COc1ccc(NC(=O)N(C)C[C@@H]2OCc3cnnn3CCCC(=O)N([C@@H](C)CO)C[C@H]2C)cc1	/	/	-8	1	/	/	/
N#CCSc1nc2cc(C(=O)N3CCCC3)ccc2c(=O)n1Cc1ccccc1	7	2	10	-1	8	/	/
ClCC(CNCc1ccccc1)c1ccccc1 (stereo not given)	/	/	7	3	/	/	/
Cc1cc(=O)n2c(nc3ccccc32)[nH]1	-1	0	-3	37*	1	64*	42*
CCOC(=O)c1cc(-c2ccccc2)sc1NC(=O)C(C)C	10	-1	1	37*	1	125*	113*
CC(=O)Nc1ccc(-c2cc(C(=O)O)c3ccc(C)cc3n2)cc1	0	0	0	47*	6	5	-5
O=C(NCCc1ccc(C(F)(F)F)cc1)C1CCC(=O)N(CCCN2CCCC2=O)C1 (stereo not given)	4	-2	8	0	-4	/	/
C/C(CCS(=O)(=O)c1ccccc1)=N/O	-7	-7	6	0	7	/	/
SMILES	Mtb bLac sens	Mtb UGM inh	GDH-TPI counter-1	Mtb FBA inh	Rv3671c protease	Mtb FBA inh conf	GDH-TPI counter-2
CC(C)(O)C1Cc2cc(/C=C/C(=O)O)c(O)cc2O1 (stereo not given)	/	/	15	8	/	/	/
Cc1cccc(N(C(=O)c2snc(C(N)=O)c2N)C(C(=O)NCC2CCCO2)c2ccc(N(C)C)cc2)c1C (stereo not given)	6	-1	7	0	-5	/	/
O=C(COC(=O)Cc1c(F)cccc1Cl)NC(=O)Nc1ccccc1F	-7	2	3	1	11	/	/
CCCn1c(C(C)Nc2nc(C)cs2)nc2cc(Cl)c(Cl)cc21 (stereo not given)	2	0	4	1	-3	/	/
CCN(CC)C(=O)[C@H]1C[C@H](CC(=O)NCCc2ccccn2)C(=O)N2CCc3c([nH]c4cc(-c5ccco5)ccc34)[C@]12C	/	/	9	40*	/	52*	44*
CC(=O)Oc1ccc(-c2ccc(C(=O)Nc3cccc(S(=O)(=O)N4CCOCC4)c3)cc2)cc1	-4	2	3	0	-76	/	/
CC(=O)Nc1ccc(NC(=O)CCNS(=O)(=O)c2cccc3nsnc23)cc1	-2	0	-1	3	2	/	/
Cc1cc2ncc(-c3cccs3)nc2cc1C	27	-4	8	73*	/	68*	58*
CC(=O)Nc1ccc(S(=O)(=O)Nc2nc(C)nc3sc(C)c(C)c23)cc1	0	-1	1	3	7	/	/
COc1ccc(N2CCN(C(=O)c3cc(C)on3)CC2)cc1	7	-1	9	3	-12	/	/
Cc1c(Cc2ccccc2)c(=O)oc2cc(OCC(=O)NCc3ccccn3)ccc12	1	2	13	78*	-9	88*	70*
Cc1nn2cc(-c3ccccc3)nc2[nH]c1=O	-12	1	21	37*	-4	79*	81*
CCc1ccc(-c2cc(C(=O)NN3CCOCC3)c3ccccc3n2)s1	-9	1	9	89*	1	44*	35*
Cc1cc(C)c2c(N)c3ccccc3nc2n1	5	-1	-2	70*	-14	181*	143*
CC(Oc1ccc2c3c(c(=O)oc2c1)CCCC3)C(=O)NCC(O)c1ccccc1 (stereo not given)	2	1	19	50*	-6	165*	117*
Cc1cc(OCC(=O)N2CCC[C@@H]2C(=O)O)c2c(C)c(C)c(=O)oc2c1	0	-3	8	84*	-3	123*	98*
CC(C)Cc1[nH]c(=O)c(C#N)c2c1CCC2	-4	5	29	52*	-2	+	169*
Cc1oc2cc(OCC(=O)O)ccc2c(=O)c1Oc1ccccc1	-6	-2	4	1	4	/	/
Cc1cccc(-c2cc3nc(C)cc(N4CC(C)CC(C)C4)n3n2)c1 (stereo not given)	9	0	10	67*	-1	56*	30*
CCOC(=O)C1CCN(C(=O)c2cc3cc4cc(OC)ccc4nc3o2)CC1	-8	1	19	55*	-6	109*	98*
COCCCNC(=O)Cc1c(C)c2c(cc(C)c3c(C(C)(C)C)coc32)oc1=O	86	-2	7	36*	3	62*	54*

Assay outcomes deposited in PubChem BioAssay by several laboratories.
